These results are taken from PubChem BioAssay.

Active and inactive are the calls of the source. Unless noted, no rule for the calls is given here.

A short description of test [1]: compound effects on lung adenocarcinoma cell viability – A549, calcein-AM fluorescence, 48 h, basal, profiling panel (AID 1162). Also: test concentration not given here. The note with it: higher = more signal.
Test [2] is described as follows: compound effects on differentiated 3T3-L1 adipocyte viability – cell-based, 3T3-L1 adipocytes, calcein-AM fluorescence, 48 h, basal, profiling panel (AID 1163). Also: test concentration not given here. The following applies: 3T3-L1 adipocytes viability, higher = more signal.
Test [3] in a line: compound effects on hepatocellular carcinoma cell viability – HepG2, calcein-AM fluorescence, 48 h, basal, profiling panel (AID 1164). Also: test concentration not given here. The following applies: higher = more signal.
A short description of test [4]: compound effects on multiple myeloma cell viability – MM1S, calcein-AM fluorescence, 48 h, basal, profiling panel (AID 1165).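 Also: viability of MM1S multiple myeloma cells under basal unstimulated conditions; test concentration not given here.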 The following applies: higher = more signal.
Test [5] can be described thus: calcein-AM signal in unstimulated myeloma cells – cell-based, calcein-AM fluorescence, 48 h, PK04 Diversity Set, profiling panel (AID 1166).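 Also: cells grown under basal conditions without added stimulus; test concentration not given here.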 The following applies: RPMI8226 myeloma viability, higher = more signal.
Test [6] in a line: JC-1 mitochondrial signal, unstimulated HepG2 cells – cell-based, JC-1 fluorescence, 24 h, 100 nL compound, profiling panel (AID 1167). Also: test concentration not given here. The note with it: HepG2 mitochondrial potential, higher = more signal.
Test [7] can be described thus: JC-1 mitochondrial signal, unstimulated adipocytes – cell-based, JC-1 fluorescence, 3T3-L1 adipocytes, 24 h, 100 nL compound, profiling panel (AID 1168). Also: test concentration not given here. The note with it: JC-1 mitochondrial fluorescence, higher = more signal, called active from +8 up or from −8 down.
A short description of test [8]: JC-1 mitochondrial signal, unstimulated myeloma cells – cell-based, JC-1 fluorescence, RPMI8226, 24 h, 100 nL compound, profiling panel (AID 1169). Also: test concentration not given here. The note with it: JC-1 mitochondrial potential fluorescence, higher = more signal.
Test [9] is described as follows: JC-1 mitochondrial signal, unstimulated MM1S myeloma – cell-based, JC-1 fluorescence, 24 h, 100 nL compound, profiling panel (AID 1170). Also: test concentration not given here. The following applies: MM1S mitochondrial potential, higher = more signal.
A short description of test [10]: resazurin metabolic signal in A549 cells – cell-based, resazurin fluorescence, 24 h, PK04 Diversity Set, profiling panel (AID 1171). Also: test concentration not given here. The note with it: A549 viability, higher = more signal, called active from +8 up or from −8 down. (Alamar Blue is a resazurin reagent that responds to reducing activity.)
The nature of test [11]: resazurin metabolic signal in HepG2 cells – cell-based, resazurin fluorescence, 24 h, PK04 Diversity Set, profiling panel (AID 1172). Also: test concentration not given here. The following applies: HepG2 viability, higher = more signal.
Test [12] in a line: budding yeast growth changes without added modifier – OD600, strain BY4716, 24 h, basal condition, primary screen (AID 1173). The following applies: S. cerevisiae BY4716 growth, OD600, 24 h; higher = more signal, called active from +8 up or from −8 down.
Test [13] in a line: viability profiling in MM1S myeloma cells – cell-based, resazurin fluorescence, basal, 24 h, PK04 Diversity Set, profiling panel (AID 1174). Also: test concentration not given here. The note with it: higher = more signal, called active from +8 up or from −8 down.
Test [14] has as its target Dihydroorotate dehydrogenase (quinone), mitochondrial (Plasmodium falciparum (isolate 3D7)) (UniProt Q08210). In words: inhibition of P. falciparum DHODH – biochemical, C-terminal His tag, absorbance 600 nm, primary screen (AID 1175).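 Also: recombinant parasite enzyme with a five histidine tag at its C terminus; test concentration not given here.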 The note with it: PfDHODH enzyme, DCIP absorbance 600 nm; higher = more signal, called active from +8 up or from −8 down.
Test [15] is described as follows: inhibition of PAO1 biofilm formation – strain PAO1, LB-PBS medium, absorbance 600 nm, primary screen (AID 1176). Also: test concentration not given here. The following applies: P. aeruginosa PAO1 growth/biofilm, A600, 12 h; higher = more signal.
Test [16] in a line: growth modulation of vineyard yeast isolate – strain RM11-1a, OD600, basal, 24 h, primary screen (AID 1177).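 Also: cultures grown under basal conditions with no added stressor; test concentration not given here.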 The note with it: S. cerevisiae RM11-1a growth, OD600, 24 h; higher = more signal, called active from +8 up or from −8 down.
Test [17] in a line: growth of efflux-deficient E. coli DRC39 – strain DRC39, OD650, 24 h, E. coli filamentation inducers, primary screen (AID 1178).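 Also: growth measured as culture turbidity by optical density at 650 nm; test concentration not given here.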 The following applies: E. coli DRC39 acrAB, higher = more signal, called active from +8 up or from −8 down.
Test [18] in a line: growth of efflux-deficient E. coli DRC39 – strain DRC39, OD650, 48 h, E. coli filamentation inducers, primary screen (AID 1179).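 Also: screen aims at cell division blockers that make cells filament.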 The following applies: E. coli DRC39 delta-acrAB growth, higher = more signal, called active from +8 up or from −8 down.
Test [19] can be described thus: viability profiling in RPMI8226 myeloma cells – cell-based, resazurin fluorescence, basal, 24 h, PK04 Diversity Set, profiling panel (AID 1180).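 Also: RPMI8826 multiple myeloma cell line at 5000 cells per well; test concentration not given here.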 The note with it: higher = more signal.
In test [20] the target is E3 ubiquitin-protein ligase XIAP (Homo sapiens) (UniProt P98170). Nature of the test: small molecules binding XIAP protein – biophysical, small-molecule microarray, fluorescence 635 nm, primary screen (AID 1181).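 Also: score merges 667 nm emission and signal to noise over triplicate slides.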 The note with it: higher = more signal.
E3 ubiquitin-protein ligase XIAP (Homo sapiens), sequence (P98170 whole entry, looked up): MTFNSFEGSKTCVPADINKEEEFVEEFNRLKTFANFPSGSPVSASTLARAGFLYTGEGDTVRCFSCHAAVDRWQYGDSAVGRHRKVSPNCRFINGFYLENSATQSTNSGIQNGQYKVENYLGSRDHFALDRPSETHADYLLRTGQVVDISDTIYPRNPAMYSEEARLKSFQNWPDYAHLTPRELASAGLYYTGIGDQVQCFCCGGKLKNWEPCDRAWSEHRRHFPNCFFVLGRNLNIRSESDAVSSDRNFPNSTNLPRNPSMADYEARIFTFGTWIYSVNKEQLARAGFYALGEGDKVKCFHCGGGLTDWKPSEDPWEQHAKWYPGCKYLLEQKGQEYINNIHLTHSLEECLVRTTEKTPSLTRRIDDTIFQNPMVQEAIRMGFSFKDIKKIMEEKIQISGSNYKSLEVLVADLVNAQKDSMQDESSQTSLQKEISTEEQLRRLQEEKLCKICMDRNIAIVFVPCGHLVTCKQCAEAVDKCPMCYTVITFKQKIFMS

Dihydroorotate dehydrogenase (quinone), mitochondrial (Plasmodium falciparum (isolate 3D7)), sequence (Q08210 whole entry, looked up): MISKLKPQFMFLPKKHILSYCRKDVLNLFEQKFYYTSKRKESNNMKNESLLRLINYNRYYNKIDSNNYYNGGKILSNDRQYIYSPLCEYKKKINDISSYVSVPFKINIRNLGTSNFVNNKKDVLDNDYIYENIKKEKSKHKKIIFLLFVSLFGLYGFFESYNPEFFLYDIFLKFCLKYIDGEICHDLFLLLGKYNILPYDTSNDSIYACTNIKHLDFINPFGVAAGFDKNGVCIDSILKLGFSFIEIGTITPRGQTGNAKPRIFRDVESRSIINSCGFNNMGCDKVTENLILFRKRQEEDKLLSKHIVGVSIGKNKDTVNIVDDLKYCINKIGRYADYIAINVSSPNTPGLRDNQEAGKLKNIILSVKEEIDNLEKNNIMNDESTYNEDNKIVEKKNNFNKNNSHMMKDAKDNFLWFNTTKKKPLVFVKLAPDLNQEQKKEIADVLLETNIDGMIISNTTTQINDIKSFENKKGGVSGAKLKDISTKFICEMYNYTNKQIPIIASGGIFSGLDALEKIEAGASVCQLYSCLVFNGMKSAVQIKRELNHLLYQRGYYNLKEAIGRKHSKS

On to `C=CCN1C(=O)[C@]2(O[C@H](CCO)[C@@H]([Si](C)(C)c3ccc(OC)cc3)[C@@H]2C)c2cc(N3C(=O)COc4ccccc43)ccc21`, for which the z-score in test [1] is -3.84; in test [2], 1.76; in test [3], -4.67; in [4], -2.7; in test [5], -4.36; in [6] it was -2.14. For the same compound, the z-score is 0.707 (inactive) in test [7]; -1.06 in test [8]; -2.25 in test [9]; -5.62 (inactive) in test [10]; -5.79 in [11]; 0.346 (inactive) in [12]. The z-score was -8.88 (active) in test [13]; -0.34 (inactive) in [15]; 2.96 (inactive) in test [16]; 1.55 (inactive) in test [17]; 0.68 (inactive) in [18]; -6.28 in test [19]. Besides, the composite z-score in test [14] was 0.828 (inactive); in test [20] it was 0.0356.

As to `CN1C(=O)[C@@]2(Cc3ccccc3)N=C(c3ccc(OCCCO)cc3)O[C@H]2c2ccccc21`, the z-score in [1] is -1.11; in [2] it was -0.597; in [3], -1.61; in test [4], -2.71; in [5], -4.45; in test [6], 0.384. Further, the z-score in test [7] is 1.69 (inactive); in [8] it was -1.26; in test [9], -1.89; in test [10] it was -0.788 (inactive); in test [11], -0.286; in test [12], -6.2 (inactive). Besides, the z-score is -2.4 (inactive) in test [13]; 1.14 (inactive) in test [15]; 0.202 (inactive) in test [16]; 0.432 (inactive) in [17]; 0.514 (inactive) in test [18]; -1.99 in [19]. The values for the composite z-score in test [14] and in test [20] were 0.271 (inactive) and 0.283, respectively.

On to `CC1CC/C=C\[C@H]2OC34C=CCN(C(C)(C)C)C(=O)[C@H]3N(C(CO)C(C)C)C(=O)[C@@H]4C2C(=O)O1` (stereo not given in full), for which the z-score in test [1] is 0.0643; in test [2], 0.385; in test [3] it was -0.554; in test [4], 1.61; in [5], 0.136; in [6] it was -0.976. Further, the z-score in test [7] is -0.295 (inactive); in test [8], -0.622; in test [9], -0.516; in test [10] it was -0.266 (inactive); in test [11], -0.49; in test [12] it was -0.154 (inactive). For the same compound, the z-score in [13] was -0.34 (inactive); in [15] it was 0.0251 (inactive); in test [16], -0.472 (inactive); in test [17], 0.361 (inactive); in test [18] it was 0.338 (inactive); in test [19] it was -0.375. Also, the composite z-score in [14] is -6.62 (inactive); in test [20] it was 0.0357.

For `C=C(C(=O)CC[C@H](OC(=O)c1ccccc1-c1ccccc1C(=O)O)c1ccccc1OCCO)C(C)C`, the z-score in [1] is 0.301; in test [2], 1.72; in test [3] it was 0.255; in [4], -3.44; in test [5] it was -2.35; in [6] it was -0.266. For the same compound, the z-score in [7] was 0.585 (inactive); in [8], -0.636; in test [9], 0.63; in [10] it was 0.109 (inactive); in test [11] it was 0.0659; in test [12], -1.04 (inactive). In addition, the z-score in test [13] was 0.181 (inactive); in test [15] it was 0.108 (inactive); in test [16], -0.0722 (inactive); in test [17], 0.88 (inactive); in test [18], 0.32 (inactive); in test [19], -0.268. The composite z-score is -0.169 (inactive) in test [14] and 0.194 in test [20].

Take `[N-]=[N+]=Nc1ccccc1[C@@H]1OC(c2ccc(OCCCO)cc2)=N[C@]1(Cc1ccccc1)C(=O)NCc1ccccc1`: the z-score in test [1] was -1.17; in [2], -0.0535; in [3] it was -2.13; in test [4], -3.35; in test [5], -3.8; in test [6], -2.02. The z-score in test [7] is 0.976 (inactive); in test [8], -1.14; in test [9], -2.59; in test [10], -1.48 (inactive); in test [11], -0.421; in test [12] it was 0.152 (inactive). The z-score is -3.62 (inactive) in [13]; 0.563 (inactive) in test [15]; 0.265 (inactive) in [16]; -0.324 (inactive) in [17]; -0.441 (inactive) in test [18]; -3.62 in test [19]. Moreover, the composite z-score was 0.613 (inactive) in test [14] and 0.338 in test [20].

For `O=C1O[C@H](c2ccccc2)[C@H](c2ccccc2)N2[C@H]1[C@@H](C(=O)N1CCCCCCC1)[C@]1(C(=O)Nc3ccc(C#CC4(O)CCCCCC4)cc31)[C@H]2c1ccc(O)cc1`, the z-score was 0.792 in test [1]; -0.597 in test [2]; 1.68 in test [3]; -0.845 in [4]; -1.59 in test [5]; -0.806 in test [6]. The z-score was 0.212 (inactive) in test [7]; -0.613 in test [8]; -0.515 in test [9]; 0.0109 (inactive) in test [10]; 0.114 in [11]; -0.101 (inactive) in test [12]. The z-score in test [13] is -0.5 (inactive); in test [15], 0.875 (inactive); in [16] it was 0.74 (inactive); in test [17], 0.799 (inactive); in test [18] it was 0.163 (inactive); in [19], 0.295. Moreover, the composite z-score in test [14] is 0.0579 (inactive); in test [20], 0.322.

`Cc1ccc(C(C)CC(O)C2C=CC3C(=O)N(c4ccccc4)C(=O)C3N2Nc2ccc(C#N)cc2)o1` (stereo not given): the z-score in test [1] was 0.491; in test [2], -0.0968; in test [3], 0.459; in test [4], -3.7; in test [5], -0.355; in test [6], 0.175. Besides, the z-score is -0.155 (inactive) in test [7]; -1.05 in test [8]; -1.2 in test [9]; -1.17 (inactive) in test [10]; -0.793 in [11]; -17.1 (active) in test [12]. Further, the z-score in [13] was -3.76 (inactive); in test [15] it was 0.0616 (inactive); in test [16], -20.8 (active); in test [17], 0.431 (inactive); in [18] it was 1.14 (inactive); in [19], -5.62. Besides, the composite z-score is -1.79 (inactive) in [14] and 0.0204 in test [20].

`C=C(C)[C@@H]1CC=C(C(O)C2C=CC3C(=O)N(c4ccccc4)C(=O)C3N2Nc2ccc(C#N)cc2)CC1` (stereo not given in full): the z-score in test [1] is -0.391; in test [2], -0.575; in test [3] it was 0.166; in [4], -0.331; in [5], 0.0001; in [6], -2.47. In addition, the z-score in [7] is -2.61 (inactive); in test [8], -0.671; in test [9] it was -0.641; in [10] it was -0.31 (inactive); in [11], -1.12; in [12], -0.111 (inactive). Besides, the z-score in test [13] was -0.591 (inactive); in test [15], 1.8 (inactive); in [16], 0.556 (inactive); in [17] it was -0.688 (inactive); in [18] it was -0.906 (inactive); in test [19], 0.0852. The composite z-score in test [14] is 0.0143 (inactive); in [20], 0.169.

Consider `CN(C)CCCC[C@@H]1NC(=O)[C@@H]2C[C@H](C(=O)O)[C@H](c3cccc(OCCO)c3)N2C1=O`, for which the z-score was 0.0184 in [1]; 0.13 in test [2]; 0.201 in test [3]; 0.238 in [4]; 0.312 in [5]; 1.05 in test [6]. In addition, the z-score was -0.864 (inactive) in test [7]; -0.804 in test [8]; 0.174 in test [9]; 0.593 (inactive) in test [10]; -0.0398 in test [11]; -0.79 (inactive) in [12]. Further, the z-score in [13] is 0.472 (inactive); in test [15], 0.808 (inactive); in [16], -0.547 (inactive); in test [17], -0.175 (inactive); in test [18], 0.494 (inactive); in [19], 0.259. Also, the figures for the composite z-score in [14] and in test [20] were -0.126 (inactive) and -0.0398, respectively.
